Screening data from PubChem.
This is a sample that favours compounds with a hit; in the whole collection about 2.9% have one here.
D3 ag – activates the human D3 dopamine receptor; D3R DiscoveRx beta-arrestin cells, luminescence, 90 min; 410,000 compounds, 0.58% hits; P35462; max activation, %; in the data active = max activation above about 30%; also: 0% is about no effect
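Agonist mode: compounds and dopamine controls were applied to plated cells for 90 min at 37 degrees C after an overnight attachment at 1500 cells/well. Luminescent read-out followed 30 - 60 minutes at room temperature with DiscoveRx detection reagent.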
B2AR arrestin – recruits beta-arrestin to the human beta2-adrenergic receptor. beta-arrestin recruitment to beta2AR, cell-based reporter. 330,000 compounds, 0.02% hits. P07550. Potency, µM (series often up to 46.1 µM), for the others: at the top dose activation, usual class: activators. AID 492947; active = well fitted activation curve with a large enough effect; inconclusive = small, poorly fitted or top-dose-only effect;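 also: potency is read from the fitted curve at half-maximal effect; 0% = DMSO controls and full agonism = EC100 isoproterenol or metaproterenol; nearly all actives have a fitted effect of over 65% in size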
TSHR antag – antagonists of human thyroid stimulating hormone receptor | TSHR-expressing cells, TSH-stimulated cAMP HTRF, 2 h; active compounds read low | activity change, negative = inhibition, % at 11.5 µM | 330,000 compounds, 0.2% hits | P16473;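 active = activity change below a set negative limit, meaning inhibition stronger than a set level, cut at about -70% in these data; inconclusive = activity change between two set negative limits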; also: % is scaled to controls: 0 for no effect and ±100 for the full control effect
Target sequence (P16473 whole entry, looked up): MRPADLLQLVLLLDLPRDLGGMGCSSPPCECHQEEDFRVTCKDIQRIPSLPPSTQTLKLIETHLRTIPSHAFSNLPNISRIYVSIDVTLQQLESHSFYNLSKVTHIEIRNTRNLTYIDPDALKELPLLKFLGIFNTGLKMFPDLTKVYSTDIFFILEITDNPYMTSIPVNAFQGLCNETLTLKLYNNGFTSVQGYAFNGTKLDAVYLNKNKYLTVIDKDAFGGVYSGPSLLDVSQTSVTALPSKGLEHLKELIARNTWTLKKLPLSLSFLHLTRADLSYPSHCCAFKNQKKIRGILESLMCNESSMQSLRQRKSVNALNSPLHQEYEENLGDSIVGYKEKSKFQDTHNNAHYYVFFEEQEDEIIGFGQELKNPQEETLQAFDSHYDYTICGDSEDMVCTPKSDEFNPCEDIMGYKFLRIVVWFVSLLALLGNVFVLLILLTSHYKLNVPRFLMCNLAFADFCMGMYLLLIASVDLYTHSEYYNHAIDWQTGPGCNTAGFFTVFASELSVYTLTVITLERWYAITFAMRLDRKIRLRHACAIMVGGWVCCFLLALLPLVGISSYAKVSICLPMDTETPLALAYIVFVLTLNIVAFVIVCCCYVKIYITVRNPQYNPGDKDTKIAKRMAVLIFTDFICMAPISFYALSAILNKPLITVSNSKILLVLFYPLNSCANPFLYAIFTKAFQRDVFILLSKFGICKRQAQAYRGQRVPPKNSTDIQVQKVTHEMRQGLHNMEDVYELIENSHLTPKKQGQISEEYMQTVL
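Cell-based HTRF cAMP assay; TSHR cells + compound, TSH EC80 (4nM final), 2 h, 37 deg C. Lysis with anti-cAMP cryptate and cAMP-d2, 30 min RT, read 665/620 nm.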
D3 antag – D3 dopamine receptor (human) antagonism. AID 652054. 360,000 compounds, 2.5% hits. max response, negative = inhibition, %. D3R cells, DiscoveRx beta-arrestin luminescence, antagonist mode; active compounds read low. P35462; in the data active = max response below about -50%; inconclusive = no clear call, values can overlap the other calls; also: % is scaled to controls: 0 for no effect and ±100 for the full control effect
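Cells expressing the human receptor were seeded at 1500 cells/well, incubated overnight at 37 degrees C in 5% CO2, then exposed to library compounds with dopamine controls for 90 minutes at 37 degrees C before luminescent detection.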
An asterisk follows results filed as active; u = inconclusive; x = not tested or not shown; ! = repeats disagree; [ ] = another dose, or the depositor's remark.

SMILES | D3 ag | B2AR arrestin | TSHR antag | D3 antag
CCC(=O)OC(OP(=O)(CCCCc1ccccc1)CC(=O)N1C[C@H](C2CCCCC2)C[C@H]1C(=O)O)C(C)C (some centres undefined) | 12 | x | x | x
Cc1cc(NC(=O)c2c(Cl)cnn2C)no1 | 1 | -1% | -4 | -71*
CC1CCN(S(=O)(=O)c2ccc3c(c2)c(=O)c(C(=O)NC(C)c2ccccc2)cn3C)CC1 (centres undefined) | -16 | x | x | x
O=C(CCN1CCN2CCCC2C1)N1c2ccccc2Sc2ccc(Cl)cc21 (centres undefined) | -16 | 0% | -3 | -54*
COc1ccc(-n2cc(-c3ccccc3)c3c(SC(C)C(C)=O)ncnc32)cc1 (centres undefined) | -18 | x | x | x
O=C(/C=C/c1cccs1)NCc1cccs1 | -2 | x | x | -8
CS(=O)(=O)N1CCc2cc(C(=O)Nc3ccc(Cl)cc3)ccc21 | 94* | 1% | -6 | u
O=C1C2C3C=CC(C3)C2C(=O)N1c1n[nH]c(-c2ccccc2)n1 (centres undefined) | 34* | 0% | 6 | -4
CCOC(=O)c1[nH]c2ccc(F)cc2c1NC(=O)C(C)N1CCc2cc(OC)c(OC)cc2C1 (centres undefined) | -11 | -1% | 2 | -55*
Cc1ccc(C(=O)NC(Cc2ccccc2C(F)(F)F)C(=O)O)cc1 (centres undefined) | 40* | 0% | -2 | u
CCc1ccc(NC(=O)N(CCCN2CCOCC2)C(C)c2cc3cccc(OC)c3o2)cc1 (centres undefined) | -14 | 0% | -9 | -53*
COc1ccc(C(=O)C2CCCN(Cc3cc(C)c(O)c(C)c3)C2)c(OC)c1 (centres undefined) | -25 | 0% | 2 | u
Cc1cccc(NC(=O)C(NS(=O)(=O)c2cccc3nsnc23)c2ccccc2)c1C (centres undefined) | -10 | x | x | x
O=C1CCCc2nc(N3CCCCC3)sc21 | 8 | 0% | 1 | -59*
COc1ccc(C(NC(=O)/C=C/c2ccco2)c2ccc(OC)c(OC)c2)cc1OC | -5 | u | 16 | -56*
CCc1ccccc1-n1nnc(-c2nsc(NC(=O)c3ccc(C)c(C)c3)n2)c1C | 8 | x | x | x
c1ccc2c(c1)ccc1ccccc12 | 0 | -1% | 0 | -9
Cc1ccc(-c2csc3ncnc(SCC(N)=O)c23)cc1 | 1 | 0% | 6 | 20
COc1ccccc1C1CCN(Cc2ccc(Cl)cc2Cl)CC1 | -18 | -1% | 8 | -96*
COc1cc2ncnc(NCc3ccccc3)c2cc1OC | 2 | 0% | -5 | 5
C=CC(=O)Oc1ccc(N2Cc3ccccc3C2=O)cc1 | -2 | x | x | -64*
Cc1onc(-c2ccccc2)c1C(=O)N1CCN(C(=O)c2ccco2)CC1 | -1 | 0% | 2 | -125*
Cn1c(CCCNC(=O)c2cccs2)nc2ccccc21 | -13 | 0% | -6 | -2
O=S(=O)(c1ccccc1)c1nc(-c2ccc(Cl)cc2Cl)oc1N1CCCCCC1 | 61* | x | x | x
CCn1c(NC(=O)C2CCCCC2)nc2ccccc21 | -3 | u | 12 | 0
SMILES | D3 ag | B2AR arrestin | TSHR antag | D3 antag
CCOc1ccc(N=Nc2c(=O)[nH]n3c(=O)cc(C)[nH]c23)cc1 | -14 | 0% | -19 | -16
CSc1ncc(C(=O)NCc2ccc(C)cc2)c(-c2ccccc2)n1 | -4 | x | x | x
CCN(CCCNC(=O)c1ccc(Sc2ccc(Cl)cc2)c(NC(C)=O)c1)c1ccccc1 | -6 | x | x | x
O=C(CN1CCN(S(=O)(=O)N2CCCCC2)CC1)Nc1cc(Cl)ccc1Cl | -3 | 1% | 0 | -7
c1ccc(Cn2ncc3c(N4CCN(c5ccccc5)CC4)ncnc32)cc1 | 11 | x | x | 44
CCOc1ccc(C2c3[nH]c4ccccc4c3CCN2C(=O)CCc2ccccc2)cc1 (centres undefined) | -23 | x | x | x
CCN1CCCC(CO)(Cc2ccccc2)C1 (centres undefined) | -3 | -1% | -4 | 16
Cn1nnc2c[n+](CC(=O)c3ccc4ccccc4c3)cc(Br)c21 | -12 | 0% | 3 | -53*
CN1CCN(C(=O)CCCOc2ccc(Cl)cc2Cl)CC1 | -3 | 0% | 29 | -53*
COc1ccc(S(=O)(=O)N(CCCN2CCOCC2)Cc2ccc(OC)c(OC)c2)cc1 | -32 | -1% | 0 | -69*
COc1ccc(C(=O)NCC(=O)OCc2cc(=O)n3nc(C4CCCCC4)sc3n2)cc1 | 2 | x | x | x
CC(C)CCNC(=O)C(=O)Nc1cc2c3c(c1)CC(=O)N3CCC2 | 39* | 1% | 15 | 12
CCOc1ccc(NC(=O)c2cnn3c2NC(c2cccc(OC)c2)=CC3c2ccccc2)cc1 (centres undefined) | 11 | x | x | x
Cc1cc2c(c(C)c1CCO)C(=O)[C@H](C)C2 | 0 | -1% | -7 | -50*
O=C(CN1CCN(c2ccccn2)CC1)Nc1ccc(Cl)c(C(F)(F)F)c1 | 3 | 0% | -16 | -66*
CCOC(=O)C1(CCOc2ccccc2)CCN(Cc2ccc3c(c2)OCCO3)CC1 | 0 | 0% | 6 | -56*
O=C(Nc1ccccc1)c1ccc(CN2CCC(Cc3ccccc3)CC2)cc1 | -13 | x | x | -51*
Cc1c(NC(=O)Cn2[nH]c(=O)c3ccccc3c2=O)c(=O)n(-c2ccccc2)n1C | 1 | 0% | 5 | -52*
CCC1CCCCN1C(=O)COC(=O)c1n[nH]c2ccccc12 (centres undefined) | -2 | 0% | 12 | 2
CCCN1C(=O)C(=O)c2cc(Cl)ccc21 | -35 | 0% | -6 | -74*
CC(=O)c1ccc(N2CCN(C(=O)CCCCn3c(=O)[nH]c4ccccc4c3=O)CC2)cc1 | 0 | x | x | x
CC(C)n1cnc2c(N(C)c3ccccc3)nc(N(CCN(C)C)Cc3ccccc3)nc21 | -44 | -1% | -5 | -70*
CC(CCc1ccccc1)NCC#N (centres undefined) | 32* | 0% | 3 | -6
CCc1cccc(-n2c(=O)c3cccnc3n2CC(=O)NCc2ccccc2)c1 | 9 | x | x | x
CN1CCN(c2nc(Nc3cccc(C(F)(F)F)c3)nc(N3CCOCC3)n2)CC1 | -30 | 0% | -3 | -98*
CCOc1ccc(CCNC(=O)c2cn(C)c3ccc(S(=O)(=O)N4CCCCCC4)cc3c2=O)cc1OCC | 7 | x | x | x
